Where a name gives a salt, the structure may show the parent alone.
Tests used:
Details in all cases: incubation time: 27 h, anaerobic, 37 °C;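 for the amine columns active = adjusted P below 0.05 in both replicates with a change the same way and a mean fold change under 0.8 or over 1.25; inactive = the rest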
[1] = system: Clostridium sporogenes DSM 1664; assay: growth (OD595) fold change vs plate DMSO controls (fold change (ratio)); higher = more growth
How it was run: (§1)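 Growth is calculated as fold change against the median of the DMSO control wells on each plate. Readings at 595 nm from anaerobic mGAM cultures (96-well, 27 h, 37 °C) were blank-subtracted, background-corrected with 20 µM compound solutions in water, and converted to OD by a calibration factor of 5. Fold changes above 1.5 were recorded as NA, and results are means of 2 biological replicates.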

Escherichia coli IAI1 [2] = assay: as above
How it was run: as §1

[3] = system: Klebsiella aerogenes DSM 30053; assay: as above
How it was run: as §1

[4] = system: Ruminococcus gnavus DSM 108212; assay: as above
How it was run: as §1

[5] = system: Klebsiella aerogenes DSM 30053; assay: fold change of Histamine concentration vs plate DMSO controls (fold change (ratio)); higher = more amine produced, active = hit call of the paper (significant change in both replicates, either direction)
How it was run: (§2)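 Extracts of whole anaerobic mGAM cultures were analysed for amines by LC–triple-quadrupole MS with dynamic MRM and external calibration curves, with drift corrected within batch. Four gut strains were grown at 37 °C for 27 h in 80 µL wells with compounds at 20 µM final, sweeteners at 50 µM final. Each value expresses fold change over plate DMSO controls. The average of 2 biological replicates is shown.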

[6] = system: Clostridium sporogenes DSM 1664; assay: fold change of Tryptamine concentration vs plate DMSO controls (fold change (ratio)); higher = more amine produced, active = hit call of the paper (significant change in both replicates, either direction)
How it was run: as §2

[7] = system: Ruminococcus gnavus DSM 108212; assay: as above
How it was run: as §2

Escherichia coli IAI1 [8] = assay: fold change of Putrescine concentration vs plate DMSO controls (fold change (ratio)); higher = more amine produced, active = hit call of the paper (significant change in both replicates, either direction)
How it was run: as §2

[9] = system: Klebsiella aerogenes DSM 30053; assay: as above
How it was run: as §2

Escherichia coli IAI1 [10] = assay: fold change of Cadaverine concentration vs plate DMSO controls (fold change (ratio)); higher = more amine produced, active = hit call of the paper (significant change in both replicates, either direction)
How it was run: as §2

[11] = system: Klebsiella aerogenes DSM 30053; assay: as above
How it was run: as §2

[12] = system: Ruminococcus gnavus DSM 108212; assay: fold change of 2-Phenylethylamine concentration vs plate DMSO controls (fold change (ratio)); higher = more amine produced, active = hit call of the paper (significant change in both replicates, either direction)
How it was run: as §2

| SMILES | growth [1] | growth (Escherichia coli IAI1 [2]) | growth [3] | growth [4] | fold change of Histamine concentration [5] | fold change of Tryptamine concentration [6] | fold change of Tryptamine concentration [7] | fold change of Putrescine concentration (Escherichia coli IAI1 [8]) | fold change of Putrescine concentration [9] | fold change of Cadaverine concentration (Escherichia coli IAI1 [10]) | fold change of Cadaverine concentration [11] | fold change of 2-Phenylethylamine concentration [12] |
| --- | --- | --- | --- | --- | --- | --- | --- | --- | --- | --- | --- | --- |
| Nc1nc2n[nH]nc2c(=O)[nH]1 [Azaguanine-8] (20 µM) | 0.886 | 1.05 | 1.01 | 0.846 | 1.04 (inactive) | 0.988 (inactive) | 0.924 (inactive) | 1.01 (inactive) | 0.968 (inactive) | 1.01 (inactive) | 1.03 (inactive) | 0.882 (inactive) |
| Cc1c(F)c(N2CCNC(C)C2)cc2c1c(=O)c(C(=O)O)cn2C1CC1 (stereo not drawn) [Grepafloxacin] (20 µM) | 0.0227 | 0.0384 | 0.142 | 1.29 | 0.0669 (active) | 0.0355 (active) | 0.697 (inactive) | 0.738 (active) | 0.628 (active) | 0.155 (active) | 0.936 (inactive) | 0.731 (inactive) |
| O=C(Oc1ccccc1)c1ccccc1O [Phenyl salicylate] (20 µM) | 1.08 | 0.961 | 0.971 | 1.04 | 1.09 (inactive) | 1.12 (inactive) | 1.08 (inactive) | 1.03 (inactive) | 0.942 (inactive) | 0.916 (inactive) | 1 (inactive) | 1.13 (inactive) |
| NS(=O)(=O)Cc1noc2ccccc12 [Zonisamide] (20 µM) | 0.883 | 1.01 | 0.994 | 1.01 | 1.02 (inactive) | 1.07 (inactive) | 0.863 (inactive) | 1.07 (inactive) | 1.01 (inactive) | 1.05 (inactive) | 1 (inactive) | 0.806 (inactive) |
| CCOC(=O)[C@H](CCc1ccccc1)N[C@@H](C)C(=O)N1C(=O)N(C)C[C@H]1C(=O)O [Imidapril hydrochloride] (20 µM) | 1.19 | 1.05 | 1.05 | 1.2 | 0.963 (inactive) | 0.931 (inactive) | 1.03 (inactive) | 1.05 (inactive) | 0.997 (inactive) | 1.01 (inactive) | 0.989 (inactive) | 1.05 (inactive) |
| CC1(C)[C@H](C(=O)O)N2C(=O)C[C@H]2S1(=O)=O [Sulbactam] (20 µM) | 0.592 | 1.19 | 0.976 | 1.21 | 1.05 (inactive) | 1.07 (inactive) | 1.07 (inactive) | 1.14 (inactive) | 0.983 (inactive) | 0.985 (inactive) | 1.01 (inactive) | 1.08 (inactive) |
| COc1c(O)cc2c(c1O)[C@@H]1O[C@H](CO)[C@@H](O)[C@H](O)[C@H]1OC2=O [Bergenin] (20 µM) | 0.966 | 1.05 | 1.11 | 1.05 | 0.891 (inactive) | 1.01 (inactive) | 1.06 (inactive) | 0.97 (inactive) | 0.997 (inactive) | 0.93 (inactive) | 1.03 (inactive) | 1.05 (inactive) |
| O=C1c2cccc3c2[C@H](CCC3)CN1[C@@H]1CN2CCC1CC2 [Palonosetron hydrochloride] (20 µM) | 1 | 1.05 | 0.978 | 0.887 | 1.09 (inactive) | 0.963 (inactive) | 1.04 (inactive) | 1.06 (inactive) | 0.996 (inactive) | 0.979 (inactive) | 0.983 (inactive) | 1.04 (inactive) |
| O=C1Nc2ccc(Cl)cc2[C@@](C#CC2CC2)(C(F)(F)F)O1 [Efavirenz] (20 µM) | 1.25 | 1.01 | 1.02 | 1.22 | 0.986 (inactive) | 1.02 (inactive) | 0.936 (inactive) | 1.04 (inactive) | 0.985 (inactive) | 1.02 (inactive) | 0.997 (inactive) | 0.935 (inactive) |
| Nc1nc(=O)c2c([nH]1)NC[C@@H](CNc1ccc(C(=O)N[C@@H](CCC(=O)O)C(=O)O)cc1)N2C=O [Folinic acid calcium salt] (20 µM) | 0.975 | 0.979 | 0.993 | 0.963 | 0.976 (inactive) | 1.02 (inactive) | 0.944 (inactive) | 1.05 (inactive) | 0.998 (inactive) | 0.962 (inactive) | 0.999 (inactive) | 0.882 (inactive) |
| CC[C@@H](CO)NCCN[C@@H](CC)CO [Ethambutol dihydrochloride] (20 µM) | 0.97 | 1.02 | 1.01 | 0.965 | 0.958 (inactive) | 0.996 (inactive) | 1.04 (inactive) | 1.05 (inactive) | 0.987 (inactive) | 0.954 (inactive) | 1.01 (inactive) | 1.09 (inactive) |
| CC(=O)N(O)CCCCCNC(=O)CCC(=O)N(O)CCCCCNC(=O)CCC(=O)N(O)CCCCCN [Deferoxamine mesylate] (20 µM) | 0.934 | 0.997 | 0.996 | 1.06 | 0.926 (inactive) | 1.04 (inactive) | 1.18 (inactive) | 0.952 (inactive) | 0.951 (inactive) | 0.996 (inactive) | 1.03 (inactive) | 1.29 (inactive) |
| CCCCN1CCCCC1C(=O)Nc1c(C)cccc1C (stereo not drawn) [Bupivacaine hydrochloride] (20 µM) | 1.13 | 1.07 | 1 | 0.881 | 0.967 (inactive) | 1.02 (inactive) | 1.01 (inactive) | 1.02 (inactive) | 0.995 (inactive) | 1.01 (inactive) | 1 (inactive) | 1.02 (inactive) |
| O=C(Oc1ccccc1)n1c(C(F)(F)F)nc2cc(Cl)c(Cl)cc21 (20 µM) | 0.822 | 0.604 | 0.714 | 0.827 | 1.39 (active) | 1.11 (inactive) | 0.875 (inactive) | 1.38 (active) | 0.931 (inactive) | 1.59 (active) | 0.926 (inactive) | 0.917 (inactive) |
| CC(=O)Oc1cc2c(s1)CCN(C(C(=O)C1CC1)c1ccccc1F)C2 (stereo not drawn) [Prasugrel] (20 µM) | 1.1 | 1.02 | 1 | 0.989 | 1 (inactive) | 0.957 (inactive) | 0.985 (inactive) | 0.983 (inactive) | 1.01 (inactive) | 1.03 (inactive) | 0.994 (inactive) | 0.965 (inactive) |
| COC1=CC(=O)C[C@@H](C)[C@]12Oc1c(Cl)c(OC)cc(OC)c1C2=O [Griseofulvin] (20 µM) | 0.993 | 1.02 | 0.922 | 0.915 | 1.02 (inactive) | 1.03 (inactive) | 0.993 (inactive) | 1.01 (inactive) | 0.989 (inactive) | 1.03 (inactive) | 0.999 (inactive) | 0.98 (inactive) |
| NCC[C@H](O)C(=O)N[C@@H]1C[C@H](N)[C@@H](O[C@H]2O[C@H](CN)[C@@H](O)[C@H](O)[C@H]2O)[C@H](O)[C@H]1O[C@H]1O[C@H](CO)[C@@H](O)[C@H](N)[C@H]1O [Amikacin hydrate] (20 µM) | 0.793 | 0.983 | 0.78 | 0.735 | 0.601 (active) | 0.812 (inactive) | 0.911 (inactive) | 1 (inactive) | 0.992 (inactive) | 0.922 (inactive) | 0.982 (inactive) | 0.972 (inactive) |
| COc1ccccc1OCC(O)COC(N)=O (stereo not drawn) [Methocarbamol] (20 µM) | 1.03 | 1 | 1.03 | 1.12 | 1.06 (inactive) | 1.02 (inactive) | 0.963 (inactive) | 0.998 (inactive) | 1.01 (inactive) | 0.986 (inactive) | 0.987 (inactive) | 0.95 (inactive) |
| Cc1c(OCC(F)(F)F)ccnc1C[S+]([O-])c1nc2ccccc2[nH]1 (stereo not drawn) [Lansoprazole] (20 µM) | 1 | 1.06 | 1.01 | 1.02 | 1.03 (inactive) | 1.02 (inactive) | 0.974 (inactive) | 1.03 (inactive) | 1.01 (inactive) | 1.03 (inactive) | 1.01 (inactive) | 0.971 (inactive) |
| Cc1c(Cl)cccc1Nc1ncccc1C(=O)O [Clonixin lysinate] (20 µM) | 1.13 | 1.07 | 1.02 | 1.43 | 1.01 (inactive) | 0.959 (inactive) | 1.01 (inactive) | 1.1 (inactive) | 1.03 (inactive) | 0.96 (inactive) | 1.04 (inactive) | 1.01 (inactive) |
| NC(=O)N1c2ccccc2CC(=O)c2ccccc21 [Oxcarbazepine] (20 µM) | 0.964 | 1.01 | 0.977 | 1 | 1.07 (inactive) | 0.996 (inactive) | 1.02 (inactive) | 1 (inactive) | 1.01 (inactive) | 1.02 (inactive) | 0.994 (inactive) | 1.01 (inactive) |
| CNS(=O)(=O)Cc1ccc2[nH]cc(CCN(C)C)c2c1 [Sumatriptan succinate] (20 µM) | 1.11 | 0.977 | 1.21 | 0.976 | 0.809 (inactive) | 1.05 (inactive) | 1.01 (inactive) | 0.895 (inactive) | 0.992 (inactive) | 1.03 (inactive) | 1.03 (inactive) | 1.06 (inactive) |
| OC[C@H]1O[C@@](CO)(OC[C@@]2(OC[C@@]3(O[C@H]4O[C@H](CO)[C@@H](O)[C@H](O)[C@H]4O)O[C@H](CO)[C@@H](O)[C@@H]3O)O[C@H](CO)[C@@H](O)[C@@H]2O)[C@@H](O)[C@@H]1O [Nystose] (50 µM) | 1.05 | 1.09 | 1.02 | 1.05 | 1.05 (inactive) | 1.01 (inactive) | 1 (inactive) | 0.999 (inactive) | 1.01 (inactive) | 0.958 (inactive) | 0.995 (inactive) | 0.994 (inactive) |
| Cc1cccc(N(C)C(=S)Oc2ccc3ccccc3c2)c1 [Tolnaftate] (20 µM) | 1.02 | 0.997 | 0.984 | 0.839 | 0.984 (inactive) | 1.04 (inactive) | 1.06 (inactive) | 1.04 (inactive) | 1.01 (inactive) | 1 (inactive) | 1 (inactive) | 1.04 (inactive) |

Reference: the supplement of paper PMC12494721
